MITF primary: human MITF inhibition, primary screen | AlphaScreen MITF homodimerization, bead proximity signal | inhibition, % at 2.6 µM | 650,000 tested, 0.91% active | AID 1259374; in the data active means inhibition above about 50%;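 further: 0% = vehicle wells with protein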
FBW7 activator: activators of human E3 ligase FBW7 | Q969H0 | AlphaScreen FBW7–phospho-cyclin E peptide binding, activator screen | normalized activity (activation), % at 26.1 µM | 650,000 tested, 0.13% active; in the data active means normalized activity above about 1.9%;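 further: purified mutant Fbw7 with reduced substrate affinity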
GPR151 ag: activators of human GPR151; Q8TDV0; PathHunter beta-arrestin GPR151 cells, luminescence; activation, % at 11.2 µM; 650,000 tested, 1% active; in the data active means activation above about 4.9%;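 further: 0% = median of compound wells and 100% = cells with positive control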
TEAD-YAP inh: TEAD-YAP interaction inhibition; 640,000 tested, 1.4% active; HEK-TIYL cells, TEAD-Gal4/YAP UAS-luciferase luminescence; inhibition, % at 9.12 µM; in the data active means inhibition above about 32%;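 further: 0% = median of test compound wells and 100% = reference inhibitor wells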
GPR151 confirm: human GPR151 activation, confirmation screen | 6,700 tested, under 10 active | shares compounds with GPR151 ag | AID 1508609 | GPR151 PathHunter beta-arrestin cells, luminescence, 90 min; % of EA-reagent control over plate median | activation, % at 11.2 µM;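 active means mean percent activation across replicates above the confirmation screen cutoff of 4.91%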
GPR119 counter: activates human GPR119 in a GPR151 counter-screen | GPR119 PathHunter beta-arrestin cells, luminescence, 90 min; 0 = compound-well median, 100 = enzyme-acceptor control | AID 1508611 | activation, % at 11.2 µM | shares compounds with GPR151 ag | 6,700 tested, 0.3% active;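 active means mean percent activation in the counterscreen above 29.09%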;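 further: counterscreen on off-target GPR119 to flag nonselective hits from the GPR151 activator screen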
Target sequence (Q8TDV5 whole entry, looked up): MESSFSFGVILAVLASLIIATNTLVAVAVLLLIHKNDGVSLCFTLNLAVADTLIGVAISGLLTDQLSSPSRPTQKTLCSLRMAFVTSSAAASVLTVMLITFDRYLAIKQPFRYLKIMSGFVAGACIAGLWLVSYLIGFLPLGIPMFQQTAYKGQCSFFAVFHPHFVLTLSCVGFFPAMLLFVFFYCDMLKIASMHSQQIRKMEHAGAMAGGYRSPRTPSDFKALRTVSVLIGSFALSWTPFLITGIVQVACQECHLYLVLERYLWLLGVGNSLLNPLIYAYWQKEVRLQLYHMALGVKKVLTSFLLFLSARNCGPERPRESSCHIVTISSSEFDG
Numbers without * were called inactive; . = not tested or not shown. Most compounds without a hit are left out; they make up all but 3.5% or so of the library.

SMILES	MITF primary	FBW7 activator	GPR151 ag	TEAD-YAP inh	GPR151 confirm	GPR119 counter
CC(NC(=O)c1cnc2scc(C(C)(C)C)n2c1=O)c1ccccc1 (stereo not given)	-2	0	7.4*	4	1	6
CCOC(=O)c1c(C)oc2c1c1c(c3ccccc32)OCN(C(C)c2ccccc2)C1 (stereo not given)	-2	0	-1	-98	.	.
CCOC(=O)c1cccc(Nc2nc(-c3ccccc3)nc3ccccc23)c1	17	0	5.9*	4	0	-1
O=[N+]([O-])C(/C=C(\Cl)[N+](=O)[O-])=C(N1CCOCC1)N1CCOCC1	20	0	0	-1	.	.
COC(=O)C1CCN(C(=O)CC(C)(C)C)CC1	17	0	6.1*	-2	2	3
CC(C)(c1ccccc1)c1ccc(OCCCNCCN)cc1	-2	0	1	9	.	.
O=C1OC(c2ccc(Br)cc2)=N/C1=C\c1cccc([N+](=O)[O-])c1	7	0	-1	-7	.	.
Cc1ccc(C2C(C#N)=C(N)N(N(C)C)C3=C2C(=O)CCC3)cc1 (stereo not given)	1	0	0	-1	.	.
O=C(COc1ccc(F)cc1)Nc1ccc(Cl)cn1	0	0	18*	-33	0	-8
O=C(NCCN1CCN(S(=O)(=O)c2ccccc2)CC1)C(=O)NCc1ccco1	-2	0	5.7*	5	0	-8
C=CCOC(=O)C1=C(C)Nc2c(c(=O)n(C)c(=O)n2C)C1c1cccc(Br)c1 (stereo not given)	3	0	3	-1	.	.
COc1ccccc1C1C=C(c2ccc(I)cc2)Nc2ncnn21 (stereo not given)	2	0	7.4*	3	0	-8
CCOCCCNCc1c(C(=O)O)c(C)n(Cc2cc(C)ccc2C)c1C	18	0	1	5	.	.
COc1cccc(-c2cc(NC(=NCc3ccco3)SC)n[nH]2)c1	12	0	-1	-12	.	.
NN1C(=O)c2ccccc2NC1C1CC=CCC1 (stereo not given)	16	1	20*	-11	-1	-9
NC(=O)c1ccc(-c2nc3ccc(C(=O)NCCOc4ccccc4)cc3s2)cc1	-2	0	5.7*	-33	0	-3
COc1ccc(CNCC2CCCO2)c(OC)c1OC (stereo not given)	6	0	5.9*	5	0	7
COC(=O)c1sc2nc(-c3ccc(C)o3)cc(C(F)(F)F)c2c1N	8	0	1	10	.	.
C[C@@H]1CC[C@H]2C(=O)O[C@@H](COc3ccc(C(C)(C)C)cc3)CN2[C@@H]1c1ccc(Br)cc1	17	0	5.4*	.	-1	-9
O=C(NCCc1ccc(O)cc1)c1cccc(N2CCC(N3CCOCC3)CC2)n1	2	0	5.6*	4	-1	-15
COC(=O)C(Cc1ccccc1)NC(=O)C(Cc1cnc[nH]1)NC(=O)OCc1ccccc1 (stereo not given)	3	0	5.5*	-2	1	-1
COc1ccc(-c2ccc(/C=N/N3C(=O)C4C5C=CC(C6CC56)C4C3=O)o2)c([N+](=O)[O-])c1 (stereo not given)	10	0	5.0*	8	3	0
Cc1ccc(N2C(=O)/C(=C/c3ccc(Br)cc3)C=C2c2ccccc2)c(C)c1	-4	0	1	1	.	.
CC(NS(=O)(=O)c1ccc(S(=O)(=O)NCc2ccccc2)cc1)c1cccs1 (stereo not given)	22	0	0	2	.	.
CCN(CC)c1ccc(/C=C2/C(=O)NC(=O)N(Cc3ccc(F)cc3)C2=O)cc1	3	-1	11*	6	1	-1
SMILES	MITF primary	FBW7 activator	GPR151 ag	TEAD-YAP inh	GPR151 confirm	GPR119 counter
CCn1c2ccccc2c2cc(NC(=O)c3cc(-c4ccc(Cl)cc4)nc4ccccc34)ccc21	8	0	0	-24	.	.
CC(NC(=O)CC1S/C(=N/N=C/c2ccco2)NC1=O)C(=O)O (stereo not given)	10	0	5.7*	3	-1	-3
COc1ccccc1NC(=O)Cn1cnc2sc(C(=O)Nc3ccccc3OC)c(C)c2c1=O	14	0	0	4	.	.
Cc1cc(-n2cccn2)ccc1CN1CCN(C2CCCCC2)C(CCO)C1 (stereo not given)	1	0	2	6	.	.
CS(=O)(=O)N(CC(=O)Nc1cccc(Cl)c1Cl)c1cccc(F)c1	-1	0	5.3*	-13	0	2
Cc1cn2c(=O)c(C(=O)NOCc3cccc(C(F)(F)F)c3)cnc2s1	17	0	14*	-9	1	-3

Screens from PubChem.
